Data on 9 molecules can be found in PubChem BioAssay (EPA / NIEHS).

The AC50 is the concentration at which the activity in the assay is half-maximal.

For test [1], the target named is Paired box protein Pax-6 (Homo sapiens) (UniProt P26367). The test can be described thus: ATG_Pax6_CIS: Attagene CIS-FACTORIAL HepG2 Assay for human Paired Box 6 (PAX6) (AID 2282956). Particulars: HepG2 CIS-FACTORIAL PAX6 reporter transcription, RNA readout; actives raise or lower the signal. The gist of the method: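 Fluorescent RT-PCR products separated by capillary electrophoresis report PAX6-linked promoter mRNA in HepG2 cells 24 h post-dose. Curves fitted bidirectionally, DMSO as negative control.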
Chain of Paired box protein Pax-6 (Homo sapiens) (P26367 whole entry, looked up): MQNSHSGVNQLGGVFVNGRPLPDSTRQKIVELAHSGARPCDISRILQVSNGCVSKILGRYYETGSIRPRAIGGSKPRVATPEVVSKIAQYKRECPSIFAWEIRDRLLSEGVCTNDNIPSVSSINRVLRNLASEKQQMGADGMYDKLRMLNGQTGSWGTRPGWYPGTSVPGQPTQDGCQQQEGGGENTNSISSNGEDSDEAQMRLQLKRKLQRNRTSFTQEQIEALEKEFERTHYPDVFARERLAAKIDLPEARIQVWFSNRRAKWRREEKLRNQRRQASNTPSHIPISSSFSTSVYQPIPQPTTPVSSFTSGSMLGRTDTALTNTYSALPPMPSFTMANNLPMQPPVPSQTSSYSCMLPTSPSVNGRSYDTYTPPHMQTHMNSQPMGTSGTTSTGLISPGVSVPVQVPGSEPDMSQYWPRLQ

Test [2] is described as follows: ATG_PXRE_CIS: Attagene CIS-FACTORIAL HepG2 Assay for human Pregnane X Receptor Element (PXRE) (AID 2282957). Particulars: HepG2 Attagene CIS-FACTORIAL PXRE reporter, mRNA; actives raise or lower the signal. The gist of the method: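 Reporter transcripts under endogenous PXR-responsive cis-regulation quantified from total RNA of transfected HepG2 cells 24 h post-dosing, via RT-PCR with fluorescent primer extension and capillary electrophoresis. Gain or loss of signal fitted against DMSO baseline.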

Test [3] in a line: ATG_PPRE_CIS: Attagene CIS-FACTORIAL HepG2 Assay for human Peroxisome Proliferator-activated Response Element (PPRE) (AID 2282958). Particulars: HepG2 PPRE cis-element reporter, Attagene transcription factor profiling; actives raise or lower the signal. An outline of the steps:
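PPRE activity in HepG2: transient cis-reporter transfection, 24 h compound incubation, reporter mRNA by RT-PCR and CE fluorescence; gain/loss fitted against DMSO.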

Test [4] is described as follows: ATG_RORE_CIS: Attagene CIS-FACTORIAL HepG2 Assay for human RAR-related Orphan Receptor Element (RORE) (AID 2282959). The conditions noted are these: HepG2 Attagene cis-factorial RORE reporter, mRNA; actives raise or lower the signal. The gist of the method: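 A 24-hour exposure of transfected HepG2 hepatoma cells precedes RNA isolation and reporter RT-PCR. Labeled products are digested with HpaI and resolved by capillary electrophoresis, with gain or loss of signal scored relative to DMSO.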

Test [5] can be described thus: ATG_Sox_CIS: Attagene CIS-FACTORIAL HepG2 Assay for human SRY-box transcription factor (SOX) (AID 2282960). Particulars: HepG2 Attagene cis-factorial SOX reporter, mRNA; actives raise or lower the signal. The gist of the method:
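HepG2, cis reporter units, 24 h exposure. Reporter mRNA: RT-PCR → FAM labelling → HpaI → CE fluorescence. Bidirectional fit vs DMSO.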

For test [6], the target named is Transcription factor Sp1 (Homo sapiens) (UniProt P08047). The test can be described thus: ATG_Sp1_CIS: Attagene CIS-FACTORIAL HepG2 Assay for human Specificity Protein 1 (Sp1) (AID 2282961). The conditions noted are these: HepG2 Sp1 cis-reporter transcription, actives raise or lower the signal. The gist of the method:
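Liver-derived HepG2 cells, cis-element reporter library, 24 h treatment; RNA isolated, cDNA amplified with reporter-specific primers, FAM-labeled fragments sized on capillary analyzer. DMSO baseline, bidirectional curve fit.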

A short description of test [7]: ATG_SREBP_CIS: Attagene CIS-FACTORIAL HepG2 Assay for human Sterol Regulatory Element Binding (SREBP) (AID 2282962). The conditions noted are these: HepG2 Attagene cis-factorial SREBP reporter, mRNA; actives raise or lower the signal. The gist of the method:
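Endogenous factor activity is measured in HepG2 through multiplexed reporter units under cis-element control. Following a 24 h incubation, reporter transcripts are reverse-transcribed, PCR-amplified and sized by capillary electrophoresis; activity is fitted in both directions relative to DMSO.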

The target in test [8] is Signal transducer and activator of transcription 3 (Homo sapiens) (UniProt P40763). The test can be described thus: ATG_STAT3_CIS: Attagene CIS-FACTORIAL HepG2 Assay for human Signal Transducer and Activator of Transcription 3 (STAT3) (AID 2282963). The conditions noted are these: HepG2, Attagene cis-factorial STAT3 reporter transcription; actives raise or lower the signal. An outline of the steps: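 Fluorescence intensity of 6-FAM-labelled reporter fragments, separated by capillary electrophoresis after RT-PCR, gave the signal. Cells were HepG2 transfected with cis-element reporter units and treated 24 h; fitting was bidirectional relative to DMSO.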
Chain of Signal transducer and activator of transcription 3 (Homo sapiens) (P40763 whole entry, looked up, the tested form may be a part): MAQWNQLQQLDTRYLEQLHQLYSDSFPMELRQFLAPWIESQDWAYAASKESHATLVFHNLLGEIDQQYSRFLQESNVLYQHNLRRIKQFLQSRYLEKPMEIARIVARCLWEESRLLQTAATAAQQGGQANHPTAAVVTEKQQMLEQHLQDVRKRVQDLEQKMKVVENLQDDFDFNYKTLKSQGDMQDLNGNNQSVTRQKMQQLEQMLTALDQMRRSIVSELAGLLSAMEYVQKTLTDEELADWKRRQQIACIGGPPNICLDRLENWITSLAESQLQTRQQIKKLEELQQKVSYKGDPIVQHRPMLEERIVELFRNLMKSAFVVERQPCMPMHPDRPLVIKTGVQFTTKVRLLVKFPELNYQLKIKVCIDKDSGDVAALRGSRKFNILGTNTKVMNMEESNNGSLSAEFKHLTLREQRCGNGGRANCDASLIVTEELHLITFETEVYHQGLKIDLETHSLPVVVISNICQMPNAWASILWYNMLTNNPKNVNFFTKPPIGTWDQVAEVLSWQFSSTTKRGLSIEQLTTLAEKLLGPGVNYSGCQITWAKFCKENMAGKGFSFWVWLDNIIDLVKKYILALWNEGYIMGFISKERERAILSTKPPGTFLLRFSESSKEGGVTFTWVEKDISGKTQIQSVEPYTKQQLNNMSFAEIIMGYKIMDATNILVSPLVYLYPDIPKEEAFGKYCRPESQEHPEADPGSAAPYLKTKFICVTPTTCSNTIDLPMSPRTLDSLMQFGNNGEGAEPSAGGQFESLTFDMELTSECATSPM

Test [9] can be described thus: ATG_TA_CIS: Attagene CIS-FACTORIAL HepG2 Assay for human TA Basal Promoter (AID 2282964). Particulars: HepG2 Attagene CIS-factorial TA basal promoter reporter; actives raise or lower the signal. The gist of the method:
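Background internal-marker endpoint from a 52-component HepG2 cis-reporter panel. Cells treated 24 h; reporter transcripts quantified via RT-PCR and CE fluorescence against DMSO baseline.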

Test [10] is described as follows: ATG_TCF_b_cat_CIS: Attagene CIS-FACTORIAL HepG2 Assay for human T-Cell-Factor with beta-catenin (TCF/b-cat) (AID 2282965). The conditions noted are these: HepG2 TCF/beta-catenin cis-reporter transcription, actives raise or lower the signal. An outline of the steps:
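Cells of the HepG2 line carry transiently transfected reporter units whose promoters respond to endogenous factors. Twenty-four hours post-dosing, reporter mRNA induction is measured by fluorescent RT-PCR and capillary electrophoresis, with DMSO as baseline.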

Test [11] can be described thus: ATG_TAL_CIS: Attagene CIS-FACTORIAL HepG2 Assay for human TAL Basal Promoter (AID 2282966).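 Also: background control endpoint measuring basal TAL promoter reporter mRNA not a specific factor.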 Particulars: HepG2 Attagene cis-factorial TAL promoter reporter; actives raise or lower the signal. An outline of the steps:
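Background-control endpoint: basal TAL promoter reporter transcripts in transiently transfected HepG2, measured 24 h after dosing. Read-out by RT-PCR with fluorescent primer extension and capillary electrophoresis; gain or loss of signal fitted relative to DMSO.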

Test [12] in a line: ATG_TGFb_CIS: Attagene CIS-FACTORIAL HepG2 Assay for human Transforming Growth Factor (TGF) (AID 2282967). The conditions noted are these: HepG2 Attagene CIS TGFb reporter, mRNA transcription; actives raise or lower the signal. The gist of the method:
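Liver HepG2 line, cis-factorial reporter panel, 24 h dosing. Quantitation: RT-PCR products labeled with 6-FAM, cut with HpaI, resolved by capillary electrophoresis; DMSO-referenced bidirectional analysis.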

Test [13] in a line: ATG_VDRE_CIS: Attagene CIS-FACTORIAL HepG2 Assay for human Vitamin D Receptor Element (VDRE) (AID 2282968). Particulars: HepG2 VDRE cis-reporter transcription, actives raise or lower the signal. The gist of the method:
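Compounds were applied for 24 h to HepG2 cells transfected with promoter-regulated reporter units. Total RNA was reverse-transcribed, and reporter amplicons were fluorescently labelled and sized by capillary electrophoresis.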

Test [14] concerns the target Steroid hormone receptor ERR1 (Homo sapiens) (UniProt P11474). The test can be described thus: ATG_ERRa_TRANS: Attagene TRANS-FACTORIAL HepG2 Assay for human Estrogen-Related Receptor alpha (ERRa) (AID 2282971; active = hit-call score of the fitted dose curve at least 0.9, where 1 is the maximum). Particulars: HepG2 Attagene TRANS reporter, ERRa transactivation. The gist of the method: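 Reporter transcripts from ERRa-Gal4 chimera activity measured in transiently transfected human HepG2 cells 24 hours after dosing, using RT-PCR with 6-FAM primer extension, HpaI digestion and capillary electrophoresis; DMSO is baseline.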

Test [15] deals with X-box-binding protein 1 (Homo sapiens) (UniProt P17861). In words: ATG_Xbp1_CIS: Attagene CIS-FACTORIAL HepG2 Assay for human X-box Binding Protein 1 (XBP1) (AID 2282972). Particulars: HepG2 XBP1 cis-element reporter, Attagene multiplex; actives raise or lower the signal. An outline of the steps:
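Multiplexed cis-reporter readout in transfected HepG2 liver cells. Exposure lasted 24 hours. Activity in either direction was fitted against DMSO as negative control and baseline.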

Test [16] can be described thus: ATG_M_19_TRANS: Attagene TRANS-FACTORIAL HepG2 Assay for M19 Transcription Factor (Internal Marker) (AID 2282974; active = hit-call score of the fitted dose curve at least 0.9, where 1 is the maximum). Particulars: HepG2 Attagene TRANS-FACTORIAL M19 internal marker reporter. An outline of the steps: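 Transfected HepG2 (GAL4-UAS MRTUs), 24 h compound, TriZol RNA, DNase-treated RT, reporter PCR, FAM label, HpaI digest, CE fluorescence; gain vs DMSO.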

Test [17] concerns the target Nuclear receptor subfamily 1 group I member 3 (Homo sapiens) (UniProt Q14994). The test can be described thus: ATG_CAR_TRANS: Attagene TRANS-FACTORIAL HepG2 Assay for human Constitutive Androstane Receptor (CAR) (AID 2282969; active = hit-call score of the fitted dose curve at least 0.9, where 1 is the maximum;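 also: activators raise reporter mRNA above DMSO so AC50 marks induction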). The conditions noted are these: HepG2 Attagene TRANS-FACTORIAL CAR reporter. An outline of the steps: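 Transiently transfected HepG2, multiplex TRANS reporters (CAR-Gal4 chimera driving GAL4-UAS reporter). 24 h dosing. Readout: reporter transcript by RT-PCR + capillary electrophoresis, fluorescence intensity; positive direction vs DMSO.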

Test [18] is described as follows: ATG_GAL4_TRANS: Attagene TRANS-FACTORIAL HepG2 Assay for GAL4 (Internal Marker) (AID 2282976; active = hit-call score of the fitted dose curve at least 0.9, where 1 is the maximum). The conditions noted are these: HepG2 Attagene TRANS GAL4 internal marker reporter. The gist of the method: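 In transfected human HepG2 liver cells dosed 24 h, GAL4 reporter mRNA serves as a baseline marker. Detection by RT-PCR with fluorescent capillary electrophoresis, activity fitted upward relative to DMSO.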

Test [19] deals with Estrogen receptor (Homo sapiens) (UniProt P03372). The test can be described thus: ATG_ERa_TRANS: Attagene TRANS-FACTORIAL HepG2 Assay for human Estrogen Receptor alpha (ERa) (AID 2282970; active = hit-call score of the fitted dose curve at least 0.9, where 1 is the maximum). Particulars: HepG2 Attagene TRANS ERa GAL4 reporter, mRNA. An outline of the steps: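 Reporter transcripts were measured 24 h after dosing by RT-PCR with fluorescent primer extension and capillary electrophoresis. The system is transiently transfected HepG2 expressing exogenous NR-Gal4 chimeras driving GAL4-UAS reporters; DMSO is the baseline.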
Chain of Estrogen receptor (Homo sapiens) (P03372 whole entry, looked up, the tested form may be a part): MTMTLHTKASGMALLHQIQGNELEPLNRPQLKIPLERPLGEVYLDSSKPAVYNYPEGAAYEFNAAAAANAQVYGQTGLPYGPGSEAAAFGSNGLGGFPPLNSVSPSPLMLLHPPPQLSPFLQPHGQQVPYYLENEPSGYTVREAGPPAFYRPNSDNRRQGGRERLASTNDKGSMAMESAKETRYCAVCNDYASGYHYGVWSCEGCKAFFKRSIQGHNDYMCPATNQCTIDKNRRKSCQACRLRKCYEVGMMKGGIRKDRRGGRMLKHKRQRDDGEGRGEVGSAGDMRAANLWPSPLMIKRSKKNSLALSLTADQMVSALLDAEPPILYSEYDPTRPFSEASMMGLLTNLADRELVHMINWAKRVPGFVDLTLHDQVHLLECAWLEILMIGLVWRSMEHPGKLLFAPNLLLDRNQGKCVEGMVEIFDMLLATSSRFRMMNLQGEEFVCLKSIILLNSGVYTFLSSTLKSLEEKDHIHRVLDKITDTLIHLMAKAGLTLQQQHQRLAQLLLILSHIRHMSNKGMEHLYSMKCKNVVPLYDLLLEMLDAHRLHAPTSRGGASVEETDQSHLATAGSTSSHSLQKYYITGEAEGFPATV

Inconclusive results are not listed. Activity calls are given as the source filed them. The calls were made as follows, unless noted: active = hit-call score of the fitted dose curve at least 0.9, where 1 is the maximum; inactive = score below 0.9.

Chain of X-box-binding protein 1 (Homo sapiens) (P17861 whole entry, looked up): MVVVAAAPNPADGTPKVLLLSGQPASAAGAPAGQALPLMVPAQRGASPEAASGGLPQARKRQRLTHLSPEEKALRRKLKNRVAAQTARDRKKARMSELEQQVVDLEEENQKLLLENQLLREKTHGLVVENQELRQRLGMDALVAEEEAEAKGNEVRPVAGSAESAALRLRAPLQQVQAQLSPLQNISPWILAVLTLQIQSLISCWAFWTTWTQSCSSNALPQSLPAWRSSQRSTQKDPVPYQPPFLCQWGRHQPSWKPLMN
Chain of Transcription factor Sp1 (Homo sapiens) (P08047 whole entry, looked up, the tested form may be a part): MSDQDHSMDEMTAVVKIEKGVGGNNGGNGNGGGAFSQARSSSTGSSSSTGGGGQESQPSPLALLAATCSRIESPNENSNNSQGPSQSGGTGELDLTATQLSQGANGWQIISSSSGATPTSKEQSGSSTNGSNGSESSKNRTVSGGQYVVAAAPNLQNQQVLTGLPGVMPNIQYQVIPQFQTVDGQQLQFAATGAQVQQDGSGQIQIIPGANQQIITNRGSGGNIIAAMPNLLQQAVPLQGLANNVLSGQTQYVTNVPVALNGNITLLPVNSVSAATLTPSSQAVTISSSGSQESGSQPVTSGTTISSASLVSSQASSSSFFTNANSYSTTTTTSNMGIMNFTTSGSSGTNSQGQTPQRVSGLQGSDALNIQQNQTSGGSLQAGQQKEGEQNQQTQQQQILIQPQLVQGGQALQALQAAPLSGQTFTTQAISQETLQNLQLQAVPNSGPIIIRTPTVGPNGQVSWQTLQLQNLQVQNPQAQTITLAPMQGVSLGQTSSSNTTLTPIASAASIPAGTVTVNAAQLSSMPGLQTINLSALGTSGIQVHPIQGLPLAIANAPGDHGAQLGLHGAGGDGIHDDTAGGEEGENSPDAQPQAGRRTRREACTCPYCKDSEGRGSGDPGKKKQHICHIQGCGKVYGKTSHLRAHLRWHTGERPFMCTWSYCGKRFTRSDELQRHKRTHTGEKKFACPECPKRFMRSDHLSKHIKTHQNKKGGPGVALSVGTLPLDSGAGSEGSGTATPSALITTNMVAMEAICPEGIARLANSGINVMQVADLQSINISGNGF
Chain of Nuclear receptor subfamily 1 group I member 3 (Homo sapiens) (Q14994 whole entry, looked up, the tested form may be a part): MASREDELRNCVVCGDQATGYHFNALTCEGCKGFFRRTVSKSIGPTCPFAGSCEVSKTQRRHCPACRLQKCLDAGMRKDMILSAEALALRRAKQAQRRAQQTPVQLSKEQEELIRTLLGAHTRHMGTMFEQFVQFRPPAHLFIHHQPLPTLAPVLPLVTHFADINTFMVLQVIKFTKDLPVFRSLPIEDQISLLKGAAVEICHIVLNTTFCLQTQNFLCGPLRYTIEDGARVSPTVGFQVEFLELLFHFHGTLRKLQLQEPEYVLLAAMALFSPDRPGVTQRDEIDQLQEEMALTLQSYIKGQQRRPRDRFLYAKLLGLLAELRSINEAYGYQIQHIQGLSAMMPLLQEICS
Chain of Steroid hormone receptor ERR1 (Homo sapiens) (P11474 whole entry, looked up, the tested form may be a part): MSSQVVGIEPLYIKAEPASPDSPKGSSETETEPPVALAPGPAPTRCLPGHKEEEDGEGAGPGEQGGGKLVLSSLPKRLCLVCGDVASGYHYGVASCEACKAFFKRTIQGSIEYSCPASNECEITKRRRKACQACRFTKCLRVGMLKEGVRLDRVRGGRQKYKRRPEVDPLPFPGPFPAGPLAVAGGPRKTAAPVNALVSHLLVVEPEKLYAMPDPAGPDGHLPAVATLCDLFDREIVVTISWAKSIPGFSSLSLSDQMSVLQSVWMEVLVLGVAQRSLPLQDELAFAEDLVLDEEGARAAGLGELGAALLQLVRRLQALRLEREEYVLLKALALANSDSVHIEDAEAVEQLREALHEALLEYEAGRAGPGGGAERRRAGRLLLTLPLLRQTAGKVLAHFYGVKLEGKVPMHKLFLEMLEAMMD

Turning to `COC(=O)c1ccccc1N`, the result in test [1], in test [3], in test [4], in test [5], in test [6] and in test [7] was inactive. Further, the molecule was classed as inactive in test [8], in [9], in test [10], in test [11], in [12] and in test [13]. Further, the outcome in test [14], in test [15] and in test [16] was inactive. Besides, the AC50 in [2] was 100 µM (active).
For the molecule `CN(C)c1ccc(C(=O)c2ccc(N(C)C)cc2)cc1`, the molecule was called inactive in test [1], in test [3], in [4], in test [5], in test [6] and in test [7]. The molecule was classed as inactive in [8], in test [9], in test [10], in [11], in test [12] and in test [13]. Besides, the result in test [15] and in test [16] was inactive. In addition, in [2], the AC50 is 3.72 µM (active).
Consider `ClCCOCCCl`, for which the molecule was classed as inactive in [1], in test [2], in test [3], in test [4], in [5] and in [6]. For the same molecule, the outcome in test [7], in test [8], in [9], in test [10], in test [11] and in test [12] was inactive. Also, the molecule was called inactive in test [15] and in [16].
With `CCCCOC(=O)c1ccccc1C(=O)OCc1ccccc1`, the result in [1], in test [3], in [4], in [5], in [6] and in test [7] was inactive. The outcome in test [8], in test [9], in test [10], in [11], in test [12] and in test [17] was inactive. The result in test [15], in [16] and in test [18] was inactive. Further, the AC50 in test [2] was 27.1 µM (active).
For the molecule `Clc1ccccc1Cl`, the outcome in test [1], in [2], in test [3], in test [4], in test [5] and in test [6] was inactive. Moreover, the result in [7], in test [8], in test [9], in [10], in [11] and in [12] was inactive. For the same molecule, the result in [13] and in test [15] was inactive.
Turning to `ClC1=C(Cl)C2(Cl)C3C(Cl)C=CC3C1(Cl)C2(Cl)Cl` (stereo not drawn), the AC50 in test [1] is 139 µM (active); in test [2] it was 7.47 µM (active); in test [6], 168 µM (active). The result in test [3], in test [4], in [5], in test [7], in [8] and in test [9] was inactive. Besides, the molecule was called inactive in test [10], in [11], in test [12], in test [19] and in [15].
In the case of `CN(C)C(=O)Nc1ccc(Cl)cc1`, the call in test [1], in [2], in test [3], in test [4], in [5] and in test [6] was inactive. For the same molecule, the molecule was called inactive in [7], in test [8], in test [9], in test [10], in test [11] and in test [12]. For the same molecule, the outcome in test [13], in test [15] and in [18] was inactive.
As for `C[N+](C)(C)CC1CO1` (stereo not drawn), the result in [1], in test [2], in [3], in [4], in test [5] and in test [6] was inactive. The call in [7], in test [8], in [9], in test [10], in test [11] and in test [12] was inactive. In addition, the outcome in test [15] and in test [16] was inactive.
Consider `N#CC(Br)(Br)C(N)=O`, for which the call in test [1], in [3], in test [4], in test [5], in [6] and in test [8] was inactive. In addition, the outcome in test [9], in [11], in test [12], in test [13], in [15] and in test [16] was inactive. For the same molecule, the values for the AC50 in test [2], in test [7] and in [10] were 100 µM (active), 169 µM (active) and 165 µM (active), respectively.
